PubChem BioAssay
The source made the active and inactive calls.

assay: fission yeast growth modulation, primary screen, strain 972, OD600, 24 h, no modulator (AID 1090);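 further: basal condition with compound alone and no growth modifier present; test concentration not given here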; details: S. pombe 972 growth, higher = more signal, called active from +8 up or from −8 down

z-score, inactive:
CC1=C([C@H](O)CCc2ccccc2)[C@H](CO)[C@@H]2C(=O)N(Cc3ccccc3)C(=O)[C@@H]2C1 -1.41
C=C[C@H](OC)[C@@H](OC(=O)Nc1ccc(SC)cc1)c1ccc(OC)c(O)c1 -0.965
CC(C)(C)OC(=O)CC[C@@]1(C(=O)NCc2ccccc2)N=C(c2ccc(OCCCO)cc2)O[C@@H]1c1ccccc1 -1.2
O=C1c2ccccc2[C@](Cc2ccccc2I)(C(=O)NCC(F)(F)F)[C@H](c2ccc(CO)cc2)N1Cc1ccccc1C(F)(F)F -1.15
C=CCC(OC(C)=O)[C@@H]1[C@@H](N(Cc2cccc3ccccc23)C(=O)Cc2ccc(F)cc2)c2cc(OCCCO)ccc2N1C(=O)Cc1ccc2ccccc2c1 (stereo not given in full) 1.1
C=CCN1C(=O)[C@@]2(Cc3ccccc3)N=C(c3ccc(OCCCO)cc3)O[C@H]2c2ccccc21 -5.06
Cc1ccc(N2C(=O)c3ccccc3[C@@H](C(=O)NCc3ccccc3)[C@@H]2c2ccc(CO)cc2)nc1 -0.242
CO[C@H]1COC(=O)[C@H](C)COC(=O)[C@H](Cc2ccccc2)NC(=O)CC=C[C@H]1C -0.854
CN(C)CCCC[C@@H]1NC(=O)[C@@H]2C[C@H](C(=O)NCCCCCNC(=O)CS)[C@H](c3ccc(O)cc3)N2C1=O -1.42
O=C1O[C@H](c2ccccc2)[C@H](c2ccccc2)N2[C@H]1[C@@H](C(=O)NC[C@H](O)c1ccccc1)[C@]1(C(=O)Nc3ccc(C#CC4=CCCCC4)cc31)[C@H]2c1ccc(OCCO)cc1 1.64
